Test results published in PubChem BioAssay.
Calls of active or inactive are those of the source. Unless noted, the rule behind the calls is not given here.

Key:
[1] = compounds binding Alexa647 anti-His antibody – biochemical, small-molecule microarray, 635 nm fluorescence, artefact control for SMM control protein annotation, primary screen (AID 1128); conditions: higher = more signal;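 note: score merges feature fluorescence with signal-to-noise for each printed compound spot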
[2] = test system: Human papillomavirus type 1a E7 protein (residues 1-88); assay: HPV1a E7 small-molecule binders, primary screen, biochemical, small-molecule microarray, residues 1-88, 635 nm (AID 1129); conditions: small-molecule microarray binding, fluorescence 635 nm; higher = more signal
[3] = target: Focal adhesion kinase 1 (Homo sapiens) (UniProt Q05397); assay: PTK2 protein binding on printed compound slides – biochemical, small-molecule microarray, 635/667 nm fluorescence, BSA, DTT, primary screen (AID 1130); conditions: 635 nm fluorescence, higher = more signal;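 note: composite of spot emission at 667 nm and signal to noise over triplicate slides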
[4] = test system: Fibrinogen (Alexa647-labelled); assay: Alexa647-fibrinogen binding to printed small molecules – biochemical, small-molecule microarray, 635/667 nm fluorescence, artefact control for SMM control-protein annotation, profiling panel (AID 1131); conditions: fibrinogen-A647 binding fluorescence, higher = more signal;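 note: z-score merges 667 nm fluorescence with per-spot signal-to-noise over triplicate slides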
[5] = target: Follistatin (Homo sapiens) (UniProt P19883); assay: FST protein binding to printed compounds – biochemical, small-molecule microarray, 635/667 nm fluorescence, primary screen (AID 1132); conditions: 635 nm fluorescence, higher = more signal
[6] = target: Fibroblast growth factor 2 (Homo sapiens) (UniProt P09038); assay: basic fibroblast growth factor binding to printed compounds – biochemical, small-molecule microarray, 635/667 nm fluorescence, primary screen (AID 1133); conditions: FGF2, fluorescence 635/667, higher = more signal
[7] = JC-1 mitochondrial potential readout, lung cancer cells – cell-based, A549, JC-1 fluorescence, basal, 24 h, 100 nL, profiling panel (AID 1138); conditions: higher = more signal;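 note: A549 lung adenocarcinoma cells under basal conditions with no added stimulus; test concentration not given here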
Lefty1 = Lefty1 protein binding to printed compounds – biochemical, small-molecule microarray, 635/667 nm fluorescence, primary screen (AID 1139); conditions: fluorescence 635/667, higher = more signal
[8] = test system: wheat germ agglutinin (Triticum aestivum), Alexa647-labelled; assay: Alexa647-WGA lectin binding to printed small molecules – biochemical, small-molecule microarray, 635/667 nm fluorescence, artefact control for SMM control-protein annotation, profiling panel (AID 1140); conditions: WGA-A647 binding, 635 nm fluorescence, higher = more signal;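 note: score merges 667 nm feature emission with signal to noise over triplicate slides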
[9] = target: Luciferin 4-monooxygenase (Photinus pyralis) (UniProt P08659); assay: inhibition of purified Photinus pyralis luciferase – biochemical, luminescence, purified enzyme, 2006 set, primary screen (AID 1141); conditions: purified firefly luciferase, SteadyGlo luminescence, 30 min; higher = more signal, called active from +8 up or from −8 down;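 note: cell-free assay with purified firefly luciferase at 100 ng per well in PBS; test concentration not given here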
[10] = test system: Wnt5a (protein binding on small-molecule microarray); assay: small molecules binding Wnt5a protein – biophysical, small-molecule microarray, 635/667 nm fluorescence, primary screen (AID 1142); conditions: 635 nm fluorescence, higher = more signal;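 note: fluorescence read at 667 nm with signal to noise per printed feature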
[11] = ATP-based viability of Huh7 replicon cells – cell-based, CellTiter-Glo luminescence, basal, 48 h, cytotoxicity control for HCV replication inhibitor project, primary screen (AID 1143); conditions: higher = more signal, called active from +8 up or from −8 down;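 note: Huh7 hepatoma cells carrying a hepatitis C replication reporter with no stimulus; test concentration not given here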
[12] = Pseudomonas biofilm growth suppression – PAO1 strain, BacTiter-Glo luminescence, LB-PBS, primary screen (AID 1144); conditions: P. aeruginosa PAO1 biofilm, 12 h, higher = more signal
[13] = basal CRE-LacZ reporter activity in PC12 – cell-based, unstimulated, primary screen (AID 1145); conditions: no forskolin, luminescence, 4.5 h, higher = more signal, called active from +8 up or from −8 down
[14] = forskolin-driven CRE-LacZ activity in PC12 – cell-based, CRE-LacZ reporter, forskolin-stimulated, primary screen (AID 1146); conditions: luminescence, 4.5 h, higher = more signal, called active from +8 up or from −8 down;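 note: PC12 cells with 6xCRE LacZ reporter stimulated by forskolin 10 µM; beta-galactosidase reporter signal reflecting CREB driven transcription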
[15] = target: Streptavidin (Streptomyces avidinii) (UniProt P22629); assay: compounds binding control protein streptavidin – biophysical, small-molecule microarray, 635/667 nm fluorescence, artefact control for SMM compound annotation, primary screen (AID 1147); conditions: higher = more signal;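 note: signal reflects streptavidin binding to arrayed compounds as a control protein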
[16] = probe aInhba binding on compound microarray – biochemical, small-molecule microarray, 635/667 nm fluorescence, primary screen (AID 1148); conditions: higher = more signal;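 note: score merges 667nm spot fluorescence with signal-to-noise for antibody binding to printed compounds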
Torsin-1A (Homo sapiens) [17] = target: Torsin-1A (Homo sapiens) (UniProt O14656); assay: TOR1A wild-type binding on microarray – cell lysate, small-molecule microarray, lysate, 635/667 nm, primary screen (AID 1149); conditions: COS7 hTOR1A-WT lysate, 635 nm fluorescence, higher = more signal
Torsin-1A (Homo sapiens) [18] = target: Torsin-1A (Homo sapiens) (UniProt O14656); assay: torsin A mutant lysate binding on microarrays – cell lysate, small-molecule microarray, COS7 lysate, 635/667 nm fluorescence, primary screen (AID 1150); conditions: COS7 hTOR1A mutant lysate, 635 nm fluorescence, higher = more signal;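 note: score pools 667 nm emission and signal to noise measuring lysate protein binding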
[19] = test system: Sonic hedgehog protein (Shh); assay: Sonic hedgehog microarray binding compounds – biochemical, small-molecule microarray, 635/667 nm fluorescence, primary screen (AID 1151); conditions: 635 nm fluorescence, higher = more signal;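 note: Shh protein binding to compounds spotted on small-molecule microarray slides; score combines spot fluorescence intensity with signal-to-noise across triplicate slides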

Focal adhesion kinase 1 (Homo sapiens), sequence (Q05397 whole entry, looked up): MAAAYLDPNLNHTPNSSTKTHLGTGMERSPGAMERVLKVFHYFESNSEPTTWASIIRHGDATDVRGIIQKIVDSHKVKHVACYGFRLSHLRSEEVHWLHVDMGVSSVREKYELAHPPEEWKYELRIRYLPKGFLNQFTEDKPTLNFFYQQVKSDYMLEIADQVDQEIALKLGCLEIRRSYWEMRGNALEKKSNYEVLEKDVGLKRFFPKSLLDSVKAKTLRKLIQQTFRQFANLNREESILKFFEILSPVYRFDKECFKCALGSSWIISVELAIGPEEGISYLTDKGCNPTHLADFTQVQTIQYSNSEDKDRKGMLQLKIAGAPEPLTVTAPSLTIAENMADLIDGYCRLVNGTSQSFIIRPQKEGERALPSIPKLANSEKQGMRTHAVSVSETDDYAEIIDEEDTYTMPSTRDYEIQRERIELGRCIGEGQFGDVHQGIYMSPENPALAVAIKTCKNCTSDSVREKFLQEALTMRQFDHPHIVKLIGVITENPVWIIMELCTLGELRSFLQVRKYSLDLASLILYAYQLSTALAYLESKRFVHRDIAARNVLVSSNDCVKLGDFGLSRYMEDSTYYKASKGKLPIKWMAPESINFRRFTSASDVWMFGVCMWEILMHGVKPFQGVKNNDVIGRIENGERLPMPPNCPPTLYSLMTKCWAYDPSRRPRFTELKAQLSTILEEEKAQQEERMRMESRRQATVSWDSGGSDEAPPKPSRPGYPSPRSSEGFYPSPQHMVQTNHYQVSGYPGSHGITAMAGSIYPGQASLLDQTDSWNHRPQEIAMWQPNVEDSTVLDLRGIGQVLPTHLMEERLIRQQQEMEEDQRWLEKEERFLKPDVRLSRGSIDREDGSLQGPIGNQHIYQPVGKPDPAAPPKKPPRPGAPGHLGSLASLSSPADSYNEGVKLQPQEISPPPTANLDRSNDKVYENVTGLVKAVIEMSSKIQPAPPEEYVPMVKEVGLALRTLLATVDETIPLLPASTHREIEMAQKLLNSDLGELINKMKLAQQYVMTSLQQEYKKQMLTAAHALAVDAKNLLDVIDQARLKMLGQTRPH
Torsin-1A (Homo sapiens), sequence (O14656 whole entry, looked up): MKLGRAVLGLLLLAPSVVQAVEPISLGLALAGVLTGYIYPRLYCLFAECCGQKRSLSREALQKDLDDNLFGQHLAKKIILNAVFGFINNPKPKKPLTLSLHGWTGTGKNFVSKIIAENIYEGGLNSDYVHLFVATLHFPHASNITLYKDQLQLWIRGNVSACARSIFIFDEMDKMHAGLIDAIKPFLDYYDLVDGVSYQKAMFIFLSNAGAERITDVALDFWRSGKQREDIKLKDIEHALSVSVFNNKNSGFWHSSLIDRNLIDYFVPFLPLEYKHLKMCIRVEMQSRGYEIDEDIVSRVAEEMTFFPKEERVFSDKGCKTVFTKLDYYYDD
Streptavidin (Streptomyces avidinii), sequence (P22629 whole entry, looked up): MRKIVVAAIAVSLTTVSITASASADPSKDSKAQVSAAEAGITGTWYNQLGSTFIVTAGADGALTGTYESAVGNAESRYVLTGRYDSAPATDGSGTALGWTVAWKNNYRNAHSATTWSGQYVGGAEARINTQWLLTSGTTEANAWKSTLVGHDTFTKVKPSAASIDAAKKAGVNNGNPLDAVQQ
Fibroblast growth factor 2 (Homo sapiens), sequence (P09038 whole entry, looked up): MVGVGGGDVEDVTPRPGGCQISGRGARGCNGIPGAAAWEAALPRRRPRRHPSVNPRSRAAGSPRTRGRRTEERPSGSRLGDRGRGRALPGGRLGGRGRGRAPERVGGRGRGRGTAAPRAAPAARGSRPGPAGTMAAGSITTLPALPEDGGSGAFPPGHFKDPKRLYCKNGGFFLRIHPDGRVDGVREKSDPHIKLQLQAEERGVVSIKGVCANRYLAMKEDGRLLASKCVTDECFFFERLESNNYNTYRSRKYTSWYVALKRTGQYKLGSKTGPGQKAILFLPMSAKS
Luciferin 4-monooxygenase (Photinus pyralis), sequence (P08659 whole entry, looked up): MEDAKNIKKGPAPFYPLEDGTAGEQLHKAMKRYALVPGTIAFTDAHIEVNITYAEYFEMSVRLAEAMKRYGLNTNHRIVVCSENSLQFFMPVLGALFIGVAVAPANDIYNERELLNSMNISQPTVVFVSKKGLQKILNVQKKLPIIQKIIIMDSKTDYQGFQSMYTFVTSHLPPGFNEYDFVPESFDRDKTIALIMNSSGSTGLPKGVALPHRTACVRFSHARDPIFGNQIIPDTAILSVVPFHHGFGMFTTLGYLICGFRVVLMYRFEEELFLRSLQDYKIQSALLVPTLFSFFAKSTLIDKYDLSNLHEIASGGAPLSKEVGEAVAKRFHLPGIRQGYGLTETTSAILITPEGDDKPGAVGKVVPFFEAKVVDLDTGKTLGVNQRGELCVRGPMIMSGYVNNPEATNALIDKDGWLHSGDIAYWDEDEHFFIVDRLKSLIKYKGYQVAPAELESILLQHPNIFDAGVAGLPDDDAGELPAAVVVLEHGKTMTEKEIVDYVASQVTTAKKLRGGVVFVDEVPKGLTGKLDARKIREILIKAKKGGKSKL
Follistatin (Homo sapiens), sequence (P19883 whole entry, looked up): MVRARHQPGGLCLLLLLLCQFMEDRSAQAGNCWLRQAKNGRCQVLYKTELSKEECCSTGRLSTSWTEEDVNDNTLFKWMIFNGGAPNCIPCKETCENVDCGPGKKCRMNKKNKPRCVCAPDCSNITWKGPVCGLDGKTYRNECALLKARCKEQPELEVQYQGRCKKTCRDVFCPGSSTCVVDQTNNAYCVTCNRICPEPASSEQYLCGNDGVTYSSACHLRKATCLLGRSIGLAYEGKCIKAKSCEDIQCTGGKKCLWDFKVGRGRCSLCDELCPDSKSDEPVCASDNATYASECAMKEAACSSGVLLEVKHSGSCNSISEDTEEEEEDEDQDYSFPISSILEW

Structure (SMILES)	composite z-score [1]	composite z-score [2]	composite z-score [3]	composite z-score [4]	composite z-score [5]	composite z-score [6]	z-score [7]	composite z-score (Lefty1)	composite z-score [8]	z-score [9]	composite z-score [10]	z-score [11]	z-score [12]	z-score [13]	z-score [14]	composite z-score [15]	composite z-score [16]	composite z-score (Torsin-1A (Homo sapiens) [17])	composite z-score (Torsin-1A (Homo sapiens) [18])	composite z-score [19]
C=C[C@H](COC(C)=O)N(Cc1ccc(OC(C)=O)c(OC)c1)S(=O)(=O)c1ccc(Br)cc1	1.29	1.12	-0.174	0.59	1.37	1.75	1.15	1.02	0.492	0.271 (inactive)	0.714	-2.08 (inactive)	-0.569 (inactive)	0.195 (inactive)	-1.9 (inactive)	1.12	0.0219	1.85	2.14	1.75
CCOC(=O)C[C@H]1[C@H](OC(=O)c2ccccc2-c2ccccc2)[C@@H](NC(=O)c2ccc3ccccc3c2)c2cc(OCCCO)ccc2N1C(=O)c1ccc2ccccc2n1	0.0868	0.635	-0.0301	0.0467	0.874	0.306	0.988	0.543	0.119	0.667 (inactive)	0.0952	0.0364 (inactive)	-0.756 (inactive)	0.311 (inactive)	0.429 (inactive)	0.162	-0.0087	0.335	0.0486	0.575
Cc1cc(C)c(C(O)C2C=CC3C(=O)N(c4ccccc4)C(=O)C3N2Nc2ccc(C#N)cc2)c(C)c1 (stereo not given)	1.21	1.23	0.388	0.912	0.509	0.312	-0.613	0.302	1.03	-0.75 (inactive)	0.461	0.287 (inactive)	-1.36 (inactive)	0.246 (inactive)	1.19 (inactive)	2	0.427	0.221	1.51	-0.438
O=C(O)[C@H]1C[C@H]2C(=O)NCC(=O)N2[C@H]1c1ccc(O)cc1	2.65	-0.722	0.0888	-0.908	1.32	1.05	1.97	0.368	-0.0842	-1.54 (inactive)	-0.0071	-0.283 (inactive)	-0.642 (inactive)	-0.13 (inactive)	-0.108 (inactive)	-0.54	-0.168	0.562	-0.0135	0.751
C[C@]1(C(=O)NCc2ccccc2)c2ccccc2C(=O)N(Cc2ccc(OC(F)(F)F)cc2)[C@H]1c1ccc(CO)cc1	1.71	1.02	0.549	-0.38	0.49	-0.186	1.27	-0.111	-0.403	0.882 (inactive)	0.272	-3.15 (inactive)	-0.808 (inactive)	0.414 (inactive)	-0.958 (inactive)	-0.232	-0.0719	-0.0977	0.223	-0.135
CCCCCCCCCCC(O)C1C=CC2C(=O)N(Cc3ccccc3)C(=O)C2N1n1cnnc1 (stereo not given)	-0.244	0.812	0.656	0.532	-0.238	-0.982	-1.27	0.486	0.493	0.892 (inactive)	0.418	-4.02 (inactive)	-0.0968 (inactive)	-0.0137 (inactive)	-0.728 (inactive)	0.744	0.437	0.0668	0.567	-0.778
Cc1c(NC(=O)CC#N)c(=O)n(-c2ccccc2)n1C	0.514	0.469	0.616	0.134	0.116	0.291	0.385	0.645	0.114	0.551 (inactive)	0.0101	-2.39 (inactive)	-0.739 (inactive)	-0.671 (inactive)	-0.832 (inactive)	-0.347	-0.179	0.362	-0.0384	0.642
CCN(CC)c1ccc(N2CC=CC34O[C@@H]5C=CCCOC(=O)C5[C@H]3C(=O)N(CCCCCO)[C@@H]4C2=O)cc1 (stereo not given in full)	0.0436	-0.513	-0.172	-0.471	-0.0495	-0.304	2.56	-0.0412	0.169	-1.29 (inactive)	0.0385	-0.484 (inactive)	-0.947 (inactive)	0.593 (inactive)	-0.686 (inactive)	-0.45	0.0173	0.846	0.307	0.16
C=CC(=C)C1=CCO[C@@H]1[C@H]1CCCN1S(=O)(=O)c1ccccc1[N+](=O)[O-]	0.2	0.25	-0.318	0.802	0.976	0.174	-0.295	0.767	0.241	0.0352 (inactive)	0.224	-0.169 (inactive)	-0.484 (inactive)	0.124 (inactive)	0.619 (inactive)	0.909	-0.0221	0.343	0.136	1.84
COC(=O)c1ccc(C23CC2(C(NP(=O)(c2ccccc2)c2ccccc2)c2ccccc2)C3)cc1 (stereo not given)	2.12	1.14	1.2	0.984	1.11	-0.575	2.44	-0.414	1.15	-5.98 (inactive)	0.211	-2.07 (inactive)	0.523 (inactive)	-1.14 (inactive)	-0.0812 (inactive)	1.7	0.178	0.862	1.64	-0.803
